PubChem BioAssay (Tox21)
Records with an inconclusive call do not appear. Active and inactive are the calls of the source. Unless noted, the call rests on the fitted dose curve.

How the values were obtained:
[1] = qHTS assay to identify small molecule agonists of the NFkB signaling pathway (AID 1159509; active means well fitted curve in the direction sought with a large enough effect in the signal ratio in the repeat runs, not every such curve was filed as active; the % refers to the signal ratio; further: series mostly up to about 61 µM)
How it was run: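 Agonist activity was read as beta-lactamase-driven FRET change (460 and 530 nm emission, 405 nm excitation) following 1.5 hr substrate loading at room temperature. Beforehand, ME-180 NFkB-bla reporter cells were treated with compounds for 5 hr at 37 C.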

[2] = qHTS assay to identify small molecule agonists of the NFkB signaling pathway - cell viability counter screen (AID 1159515); further: series mostly up to about 61 µM; nearly all actives have a fitted effect of over 55% in size
How it was run: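 ME-180 NFkB-bla cells, 2,000/well; overnight attach; compound 5 hr, 37 C/5% CO2; LiveBLAzer substrate 1.5 hr RT; then CellTiter-Glo in same wells, 30 min RT, luminescence read.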

[3] = qHTS assay to identify small molecule agonists of the endoplasmic reticulum stress response signaling pathway (AID 1159516; active means well fitted activation curve with a large enough effect in the signal ratio in the repeat runs, not every such curve was filed as active; the % refers to the signal ratio)
How it was run: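 HeLa ESRE-bla reporter line; cpd 5 h, 37 C/5% CO2; LiveBLAzer B/G FRET substrate 2 h RT; ex 405, em 460/530 nm.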

[4] = qHTS assay to identify small molecule agonists of the endoplasmic reticulum stress response signaling pathway - cell viability counter screen (AID 1159517);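 further: HeLa cells carrying an ER stress response element beta-lactamase reporter; series mostly up to about 61 µM; nearly all actives have a fitted effect of over 50% in size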
How it was run: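 In parallel with the ESRE reporter read, cytotoxicity was scored by CellTiter-Glo luminescence (30 min, room temperature) on HeLa ESRE-bla cells dosed for 5 hr.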

[5] = qHTS assay to identify small molecule antagonists of the retinoid-related orphan receptor gamma (ROR-gamma) signaling pathway - cell viability counter screen (AID 1159520; active means well fitted curve in the direction sought with a large enough effect in the repeat runs; an effect the other way counts as inactive or inconclusive; further: nearly all actives have a fitted effect of over 50% in size)
How it was run: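 Tet-on ROR gamma CHO cells were given compounds for 2 hr, then doxycycline hyclate at 1 uM final, and incubated 16 hr at 37 C. Viability was measured as ATP content by CellTiter-Glo luminescence.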

[6] = target: Nuclear receptor ROR-gamma (Homo sapiens) (UniProt P51449); experiment: qHTS assay to identify small molecule antagonists of the retinoid-related orphan receptor gamma (ROR-gamma) signaling pathway (AID 1159521; active means well fitted curve in the direction sought with a large enough effect in the repeat runs; an effect the other way counts as inactive or inconclusive; further: top concentration of the series differs between compounds; nearly all actives have a fitted effect of over 50% in size)
How it was run: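 Antagonist read-out: drop in luminescence (ONE-Glo) from an RORE-LUC reporter in CHO cells with doxycycline-inducible ROR-gamma; 2 hr compound pretreatment, 1 uM doxycycline, 16 hr incubation at 37 C.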

[7] = qHTS assay to identify small molecule agonists of the AP-1 signaling pathway - cell viability counter screen (AID 1159525); further: nearly all actives have a fitted effect of over 55% in size
How it was run: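 Same-well cytotoxicity counter screen of the Tox21 10K library in ME-180 cells. The readout is ATP-dependent luminescence after 5 h compound treatment. Data are normalised to DMSO and tetra n-octyl ammonium bromide controls.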

[8] = qHTS assay to identify small molecule agonists of the AP-1 signaling pathway (AID 1159526)
[9] = target: Retinoic acid receptor RXR-alpha (Homo sapiens) (UniProt P19793); experiment: qHTS assay to identify small molecule agonists of the RXR signaling pathway (AID 1159527); further: nearly all actives have a fitted effect of over 35% in size
How it was run: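 Agonist-mode beta-lactamase reporter assay: HEK 293T RXR-alpha-UAS-bla cells treated 16 hr at 37 C with compounds, 9-cis retinoic acid as positive control. LiveBLAzer FRET substrate, 405 nm excitation, 460/530 nm emission.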

[10] = qHTS assay to identify small molecule antagonists of the vitamin D receptor (VDR) signaling pathway - cell viability counter screen (AID 743225; active means well fitted curve in the direction sought with a large enough effect in the repeat runs; an effect the other way counts as inactive or inconclusive; further: nearly all actives have a fitted effect of over 50% in size)
How it was run: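 Cytotoxicity counter screen read by CellTiter-Glo luminescence (30 min, room temperature) in the same wells as the VDR-bla antagonist readout. HEK 293T VDR-UAS-bla cells had 16 h at 37C with compound and 3 nM (final) 1-alpha,25-dihydroxyvitamin D3, then 2 h with FRET substrate.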

Measured: Potency

Retinoic acid receptor RXR-alpha (Homo sapiens), sequence (P19793 whole entry, looked up): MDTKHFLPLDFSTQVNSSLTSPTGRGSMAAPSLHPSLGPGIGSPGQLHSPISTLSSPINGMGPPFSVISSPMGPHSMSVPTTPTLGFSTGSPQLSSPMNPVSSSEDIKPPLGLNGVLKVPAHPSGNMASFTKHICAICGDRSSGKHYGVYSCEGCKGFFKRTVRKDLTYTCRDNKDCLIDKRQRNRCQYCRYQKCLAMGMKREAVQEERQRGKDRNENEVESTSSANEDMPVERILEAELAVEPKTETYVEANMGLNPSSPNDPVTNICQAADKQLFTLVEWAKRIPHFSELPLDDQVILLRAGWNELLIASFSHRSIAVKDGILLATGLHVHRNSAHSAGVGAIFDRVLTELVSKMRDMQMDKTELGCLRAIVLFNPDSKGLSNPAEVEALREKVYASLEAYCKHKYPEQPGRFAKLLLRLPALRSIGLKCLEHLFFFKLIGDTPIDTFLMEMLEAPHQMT

OCC1CCC(CO)CC1 (stereo not drawn)
not listed: [10]
inactive: all other assays above

CC1(C)[C@H]2CC[C@](C)(C2)[C@H]1O
not listed: [10]
inactive: all other assays above

CO/N=C(/C(=O)N[C@@H]1C(=O)N2C(C(=O)[O-])=C(C[n+]3ccn4ncccc43)CS[C@H]12)c1nsc(N)n1
not listed: [10]
inactive: all other assays above

OC[C@H]1O[C@@H](O[C@@H]2[C@@H](CO)O[C@](O)(CO)[C@H]2O)[C@H](O)[C@@H](O)[C@H]1O
not listed: [10]
inactive: all other assays above

CCC(=O)CC
not listed: [10]
inactive: all other assays above

COC(=O)c1cccc(Cl)c1
not listed: [10]
inactive: all other assays above

COc1cc2c(cc1OC)C(=O)C(CC1CCN(Cc3ccccc3)CC1)C2 (stereo not drawn)
not listed: [10]
inactive: all other assays above

CCCCOC(=O)[C@H](C)O
not listed: [10]
inactive: all other assays above

O=C(Cn1ccnc1[N+](=O)[O-])NCc1ccccc1
not listed: [10]
inactive: all other assays above

CC(C)(C)NC[C@H](O)COc1cccc2c1CCCC2=O
not listed: [10]
inactive: all other assays above

CCC(C)OC(C)CC (stereo not drawn)
not listed: [10]
inactive: all other assays above

Cc1c(NC(=O)c2cccnc2)c(=O)n(-c2ccccc2)n1C
inactive: all assays above

Cc1c(N)cccc1Cl
not listed: [10]
inactive: all other assays above

CCCCCCCCCOC(=O)CCCCC(=O)OCCCCCCC
not listed: [10]
inactive: all other assays above

C/C(=C1\CCOC(=O)S1)N(C=O)Cc1cnc(C)nc1N
not listed: [10]
inactive: all other assays above

C=C(C)[C@@H]1CC=C(C)C(=O)C1
not listed: [10]
inactive: all other assays above

OCC(O)CN1CCN(c2ccccc2)CC1 (stereo not drawn)
not listed: [10]
inactive: all other assays above

CCCCCCCCCCCCCBr
not listed: [10]
inactive: all other assays above

CCC(C)C(C)=O (stereo not drawn)
inactive: all assays above

CC(C)COC(=O)c1ccccc1
not listed: [10]
inactive: all other assays above

CC(=O)c1cc(C)oc1C
not listed: [10]
inactive: all other assays above

COC(=O)c1cc(Cl)cc(Cl)c1
not listed: [10]
inactive: all other assays above

CCCC(=O)OC/C=C(\C)CCC=C(C)C
not listed: [10]
inactive: all other assays above

NCc1ccc(S(N)(=O)=O)cc1
not listed: [10]
inactive: all other assays above

C/C=C(\C)C(C)=O
inactive: all assays above
